Test results from PubChem BioAssay (NCI).
This is part of a sample that, as a whole, favours compounds with a hit. Of some 83,000 tested, about 20% had one in any assay.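 96-well plates, one dose, 48 hours. Percent growth reported; active if below 10.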 Activity calls are given as the source filed them.

Columns and labels:
Experiment in all cases: NCI-60 one-dose screen, 48 h (100 = growth as untreated, 0 = no growth, -100 = all killed)
SR leukemia = details: 10 µM unless noted
RPMI-8226 leukemia = details: 10 µM unless noted
OVCAR-8 ovarian = details: 10 µM unless noted
OVCAR-5 ovarian = details: 10 µM unless noted
OVCAR-4 ovarian = details: 10 µM
OVCAR-3 ovarian = details: 10 µM unless noted
HS 578T breast = details: 10 µM unless noted
NCI/ADR-RES ovarian = details: 10 µM unless noted
T-47D breast = details: 10 µM unless noted
BT-549 breast = details: 10 µM unless noted
MDA-MB-435 melanoma = details: 10 µM unless noted
MCF7 breast = details: 10 µM unless noted
HCT-116 colon = details: 10 µM unless noted
HCC-2998 colon = details: 10 µM unless noted
KM12 colon = details: 10 µM unless noted
SK-OV-3 ovarian = details: 10 µM unless noted
IGROV1 ovarian = details: 10 µM unless noted
SW-620 colon = details: 10 µM unless noted

Measured: growth

CCN(CCNc1ccc(C)c2sc3cc(Cl)ccc3c(=O)c12)CC(C)O (stereo unspecified)
inactive: SR leukemia 12.3% | OVCAR-8 ovarian 58.3% | OVCAR-5 ovarian 79.9% | OVCAR-4 ovarian 77% | OVCAR-3 ovarian 60.6% | HS 578T breast 63.2% | NCI/ADR-RES ovarian 74.8% | T-47D breast 31.7% | BT-549 breast 110% | MCF7 breast 36.7% | KM12 colon 39.2%
active: RPMI-8226 leukemia -23.2% | MDA-MB-435 melanoma 6% | HCT-116 colon 9.99% | HCC-2998 colon 5.33%

C=C(C)[C@@H]1CC[C@]2(COCCCN)CC[C@]3(C)[C@H](CC[C@@H]4[C@@](C)(CCCNCCCN)[C@H](C(=C)C)CC[C@]43C)[C@@H]12
inactive: SR leukemia 44.4% [100 µM]
active: RPMI-8226 leukemia -53.4% [100 µM] | OVCAR-8 ovarian -56.7% [100 µM] | OVCAR-5 ovarian -63.6% [100 µM] | SK-OV-3 ovarian -60.4% [100 µM] | IGROV1 ovarian -58.6% [100 µM] | OVCAR-3 ovarian -53.3% [100 µM] | HS 578T breast -39.2% [100 µM] | NCI/ADR-RES ovarian -53.6% [100 µM] | T-47D breast -60.6% [100 µM] | BT-549 breast -43.2% [100 µM] | MDA-MB-435 melanoma -68.5% [100 µM] | SW-620 colon -67% [100 µM] | MCF7 breast -47.9% [100 µM] | HCT-116 colon -31.7% [100 µM] | HCC-2998 colon -55% [100 µM] | KM12 colon -62.5% [100 µM]

C=C(C)[C@@H]1CC[C@]2(C(=O)NCCNCCNCCN)CC[C@]3(C)[C@H](CC[C@@H]4[C@@]5(C)CCC(=O)C(C)(C)[C@@H]5CC[C@]43C)[C@@H]12
inactive: SK-OV-3 ovarian 70.5% [100 µM] | HS 578T breast 47.8% [100 µM] | BT-549 breast 58.3% [100 µM]
active: SR leukemia 4.96% [100 µM] | RPMI-8226 leukemia -30.7% [100 µM] | OVCAR-8 ovarian -75% [100 µM] | OVCAR-5 ovarian -44.1% [100 µM] | IGROV1 ovarian -84.8% [100 µM] | OVCAR-3 ovarian -72.5% [100 µM] | NCI/ADR-RES ovarian -73.3% [100 µM] | T-47D breast -4.36% [100 µM] | MDA-MB-435 melanoma -49.9% [100 µM] | SW-620 colon -76.7% [100 µM] | MCF7 breast -58% [100 µM] | HCT-116 colon -80.7% [100 µM] | HCC-2998 colon -90% [100 µM] | KM12 colon -81.9% [100 µM]

COC(=O)[C@]12CCC(C)(C)C[C@H]1C1=CC[C@@H]3[C@@]4(C)C/C(=C/c5cccnc5)C(=O)C(C)(C)[C@@H]4CC[C@@]3(C)[C@]1(C)CC2
inactive: SR leukemia 47.7% [100 µM]
active: RPMI-8226 leukemia -38.4% [100 µM] | OVCAR-8 ovarian 0.407% [100 µM] | OVCAR-5 ovarian -19.5% [100 µM] | SK-OV-3 ovarian 7.52% [100 µM] | IGROV1 ovarian -34.2% [100 µM] | OVCAR-3 ovarian -1.73% [100 µM] | HS 578T breast -18.5% [100 µM] | NCI/ADR-RES ovarian -40.5% [100 µM] | T-47D breast -12% [100 µM] | BT-549 breast -45.7% [100 µM] | MDA-MB-435 melanoma -51.1% [100 µM] | SW-620 colon -43.4% [100 µM] | MCF7 breast -65.1% [100 µM] | HCT-116 colon -29.4% [100 µM] | HCC-2998 colon -72.8% [100 µM] | KM12 colon -48.6% [100 µM]

C=C(C)[C@@H]1CC[C@]2(C(=O)OC)CC[C@]3(C)[C@H](CC[C@@H]4[C@@]5(C)CC/C(=N\OCCC(=NCCC#N)NOCCC#N)C(C)(C)[C@@H]5CC[C@]43C)[C@@H]12
inactive: OVCAR-8 ovarian 13.2% [100 µM] | OVCAR-5 ovarian 50.6% [100 µM] | SK-OV-3 ovarian 34.6% [100 µM] | IGROV1 ovarian 18.8% [100 µM] | HS 578T breast 24.3% [100 µM] | NCI/ADR-RES ovarian 17.1% [100 µM] | T-47D breast 15.1% [100 µM] | MDA-MB-435 melanoma 14.6% [100 µM] | SW-620 colon 22% [100 µM] | MCF7 breast 12.4% [100 µM] | HCC-2998 colon 26.9% [100 µM] | KM12 colon 10.9% [100 µM]
active: SR leukemia 1.86% [100 µM] | RPMI-8226 leukemia 3.28% [100 µM] | OVCAR-3 ovarian -34.5% [100 µM] | BT-549 breast 4.4% [100 µM] | HCT-116 colon 4.16% [100 µM]

O=C(Nc1ccccc1)Nc1ccc(C(=O)/C=C/c2ccc(N3CCCC3)cc2)cc1
active: MDA-MB-435 melanoma 4.29%
inactive: SR leukemia 98.9% | RPMI-8226 leukemia 78.3% | OVCAR-8 ovarian 81.7% | OVCAR-5 ovarian 83.2% | SK-OV-3 ovarian 66.1% | IGROV1 ovarian 92.1% | OVCAR-3 ovarian 43% | HS 578T breast 38.2% | NCI/ADR-RES ovarian 28.6% | T-47D breast 58.9% | BT-549 breast 93.3% | SW-620 colon 83.6% | MCF7 breast 66% | HCT-116 colon 52.9% | HCC-2998 colon 81.4% | KM12 colon 52.5%

C=C(C)[C@@H]1CC[C@]2(C(=O)O)CC[C@]3(C)[C@H](CC[C@@H]4[C@@]5(C)C/C(=C/c6ccco6)C(=O)C(C)(C)[C@@H]5CC[C@]43C)[C@@H]12
active: RPMI-8226 leukemia 2.97% [100 µM] | OVCAR-8 ovarian -17.6% [100 µM] | OVCAR-5 ovarian -44.4% [100 µM] | SK-OV-3 ovarian -54.2% [100 µM] | IGROV1 ovarian -63.2% [100 µM] | OVCAR-3 ovarian -59.1% [100 µM] | HS 578T breast -1.95% [100 µM] | NCI/ADR-RES ovarian -43.8% [100 µM] | T-47D breast -8.1% [100 µM] | BT-549 breast -67.8% [100 µM] | MDA-MB-435 melanoma -75.9% [100 µM] | SW-620 colon -34.7% [100 µM] | MCF7 breast -53.2% [100 µM] | HCT-116 colon -74.7% [100 µM] | HCC-2998 colon -78.1% [100 µM] | KM12 colon -96.3% [100 µM]
inactive: SR leukemia 31.9% [100 µM]

C=C(C)[C@@H]1CC[C@]2(C)[C@H](C(=O)C=C3[C@@H]4C[C@](C)(C(=O)N5CCN(C)CC5)CC[C@]4(C)CC[C@]32C)[C@@]1(C)CCC#N
inactive: SR leukemia 34.7% [100 µM]
active: RPMI-8226 leukemia -54.5% [100 µM] | OVCAR-8 ovarian -70.9% [100 µM] | OVCAR-5 ovarian -75.9% [100 µM] | SK-OV-3 ovarian -76.1% [100 µM] | IGROV1 ovarian -76% [100 µM] | OVCAR-3 ovarian -76.6% [100 µM] | HS 578T breast -54.8% [100 µM] | NCI/ADR-RES ovarian -81.3% [100 µM] | T-47D breast -40.5% [100 µM] | BT-549 breast -73.3% [100 µM] | MDA-MB-435 melanoma -81% [100 µM] | SW-620 colon -80% [100 µM] | MCF7 breast -71.1% [100 µM] | HCT-116 colon -70.7% [100 µM] | HCC-2998 colon -94% [100 µM] | KM12 colon -80.2% [100 µM]

CC(C)=CC/C=C(/C)[C@H]1CC[C@]2(C)[C@@H]1CC[C@@H]1[C@@]3(C)CCCNC(C)(C)[C@@H]3CC[C@]12C
active: RPMI-8226 leukemia -40.1% [100 µM] | OVCAR-8 ovarian -29.5% [100 µM] | OVCAR-5 ovarian -85.9% [100 µM] | SK-OV-3 ovarian -66.8% [100 µM] | IGROV1 ovarian -74.1% [100 µM] | OVCAR-3 ovarian -47.8% [100 µM] | HS 578T breast -50.2% [100 µM] | NCI/ADR-RES ovarian -69.6% [100 µM] | T-47D breast -50.9% [100 µM] | BT-549 breast -54.9% [100 µM] | MDA-MB-435 melanoma -75.4% [100 µM] | SW-620 colon -57.5% [100 µM] | MCF7 breast -54.6% [100 µM] | HCT-116 colon -61% [100 µM] | HCC-2998 colon -50.5% [100 µM] | KM12 colon -57.4% [100 µM]
inactive: SR leukemia 15.2% [100 µM]

O=C(Nc1cccc2ccccc12)c1cc2ccccc2cc1O
active: SK-OV-3 ovarian 0.954% | IGROV1 ovarian 7.48% | NCI/ADR-RES ovarian 4.52% | MDA-MB-435 melanoma 0.191% | MCF7 breast 8.7% | HCT-116 colon 7.65%
inactive: SR leukemia 16% | RPMI-8226 leukemia 15.1% | OVCAR-8 ovarian 12.2% | OVCAR-5 ovarian 105% | OVCAR-3 ovarian 19.9% | HS 578T breast 32.2% | T-47D breast 14.4% | BT-549 breast 11.6% | SW-620 colon 16.6% | HCC-2998 colon 27.7% | KM12 colon 10.2%

C=C(CC(=O)OC)C(C)=O
inactive: SR leukemia 112% | RPMI-8226 leukemia 120% | OVCAR-8 ovarian 107% | OVCAR-5 ovarian 112% | SK-OV-3 ovarian 103% | IGROV1 ovarian 101% | OVCAR-3 ovarian 106% | HS 578T breast 96.5% | NCI/ADR-RES ovarian 113% | T-47D breast 108% | BT-549 breast 127% | MDA-MB-435 melanoma 116% | SW-620 colon 102% | MCF7 breast 111% | HCT-116 colon 116% | HCC-2998 colon 112% | KM12 colon 102%

O=S(=O)(/N=c1/n(-c2ccccc2)nc2n1CCN2C1=NCCN1)c1ccc(-c2ccccc2)cc1
inactive: SR leukemia 67.4% | RPMI-8226 leukemia 96.8% | OVCAR-8 ovarian 103% | OVCAR-5 ovarian 96.6% | SK-OV-3 ovarian 100% | IGROV1 ovarian 95.4% | OVCAR-3 ovarian 101% | HS 578T breast 93.4% | NCI/ADR-RES ovarian 104% | T-47D breast 94% | BT-549 breast 97.9% | MDA-MB-435 melanoma 94.4% | SW-620 colon 98.3% | MCF7 breast 97.8% | HCT-116 colon 95.6% | HCC-2998 colon 101% | KM12 colon 103%

C=C(C)[C@@H]1CC[C@]2(C(=O)NCCCN)CC[C@]3(C)[C@H](CC[C@@H]4[C@@]5(C)CC[C@H](O)C(C)(C)[C@@H]5CC[C@]43C)[C@@H]12
inactive: SR leukemia 23.7% [100 µM]
active: RPMI-8226 leukemia -6.66% [100 µM] | OVCAR-8 ovarian -3.81% [100 µM] | OVCAR-5 ovarian -47.7% [100 µM] | SK-OV-3 ovarian -27.2% [100 µM] | IGROV1 ovarian -6.94% [100 µM] | OVCAR-3 ovarian -45.9% [100 µM] | HS 578T breast -4.98% [100 µM] | NCI/ADR-RES ovarian -9.52% [100 µM] | T-47D breast -12.8% [100 µM] | BT-549 breast -2.14% [100 µM] | MDA-MB-435 melanoma -32.4% [100 µM] | SW-620 colon -36.2% [100 µM] | MCF7 breast -8.46% [100 µM] | HCT-116 colon 1.97% [100 µM] | HCC-2998 colon -23.4% [100 µM] | KM12 colon -25.3% [100 µM]

CC1=CCc2ccccc21
inactive: SR leukemia 98.6% | RPMI-8226 leukemia 95% | OVCAR-8 ovarian 101% | OVCAR-5 ovarian 102% | SK-OV-3 ovarian 101% | IGROV1 ovarian 88.5% | OVCAR-3 ovarian 106% | HS 578T breast 98.3% | NCI/ADR-RES ovarian 98.1% | T-47D breast 96.8% | BT-549 breast 93.5% | MDA-MB-435 melanoma 106% | SW-620 colon 95.6% | MCF7 breast 90.5% | HCT-116 colon 101% | HCC-2998 colon 108% | KM12 colon 103%
